“And” between values parts separate entries of the source, which are not always exact repeats. Equal entries are not always repeated. The source made the active and inactive calls. Rule for the calls: active = hit-call score of the fitted dose curve at least 0.9, where 1 is the maximum; inactive = score below 0.9.
Assays:
[1] = read-out: TIMP metallopeptidase inhibitor 1 (TIMP1), TIMP1 (gene 7076); test: BSK_hDFCGF_TIMP1: BioMAP Diversity Plus: hDFCGF Assay for TIMP metallopeptidase inhibitor 1 (TIMP1) Biomarker Activity (AID 2283062); conditions: primary human foreskin fibroblasts; actives raise or lower the signal
Outline: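 Human skin fibroblasts (primary), hDFCGF system; compound exposure 24 h; TIMP-1 by ELISA; bidirectional fit vs DMSO negative control; overt cytotoxicity by SRB in parallel wells.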

[2] = read-out: Monokine induced gamma interferon (MIG), CXCL9 (gene 4283); test: BSK_hDFCGF_MIG: BioMAP Diversity Plus: hDFCGF Assay for Monokine induced gamma interferon (MIG) Biomarker Activity (AID 2283063); conditions: primary human foreskin fibroblasts; actives raise or lower the signal
Outline: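 Chemicals were added to primary human foreskin fibroblast cultures, which were sampled 24 h later. MIG levels were then quantified by ELISA and responses fitted in both directions relative to DMSO.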

[3] = read-out: Matrix Metallopeptidase 1 (MMP1), MMP1 (gene 4312); test: BSK_hDFCGF_MMP1: BioMAP Diversity Plus: hDFCGF Assay for Matrix Metallopeptidase 1 (MMP1) Biomarker Activity (AID 2283064); conditions: primary human foreskin fibroblasts; actives raise or lower the signal
Outline: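 Human foreskin fibroblasts exposed to chemical for 24 h; MMP1 detected by ELISA, with DMSO as baseline for bidirectional fitting.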

[4] = read-out: Plasminogen activator inhibitor-1 (PAI1), SERPINE1 (gene 5054); test: BSK_hDFCGF_PAI1: BioMAP Diversity Plus: hDFCGF Assay for Plasminogen activator inhibitor-1 (PAI1) Biomarker Activity (AID 2283066); conditions: primary human foreskin fibroblasts; actives raise or lower the signal
Outline: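 Fibroblasts from human foreskin were treated with test chemical. After 24 h, PAI-1 was measured by ELISA. Activity was fitted in both directions relative to DMSO.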

[5] = read-out: Intercellular Adhesion Molecule 1 (ICAM1), ICAM1 (gene 3383); test: BSK_KF3CT_ICAM1: BioMAP Diversity Plus: KF3CT Assay for Intercellular Adhesion Molecule 1 (ICAM1) Biomarker Activity (AID 2283067); conditions: primary human keratinocytes with fibroblasts; actives raise or lower the signal
Outline: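 ICAM-1 levels are measured by ELISA 24 h after dosing a primary human co-culture of keratinocytes and foreskin fibroblasts. Activity in either direction is fitted relative to DMSO vehicle.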

[6] = read-out: Interferon-gamma inducible Protein 10 (IP10), CXCL10 (gene 3627); test: BSK_KF3CT_IP10: BioMAP Diversity Plus: KF3CT Assay for Interferon-gamma inducible Protein 10 (IP10) Biomarker Activity (AID 2283068); conditions: primary human keratinocytes with fibroblasts; actives raise or lower the signal
Outline: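 In a primary skin co-culture of keratinocytes and fibroblasts, IP-10 is quantified by ELISA at 24 h after dosing. SRB staining of parallel wells monitors overt toxicity. Curves are fitted both directions against DMSO.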

[7] = BSK_KF3CT_SRB: Viability Assessment in the BioMAP Diversity Plus: KF3CT Assay (AID 2283069); conditions: primary human keratinocytes with fibroblasts;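 note: read 24 h after compound addition; fitted for both signal gain and loss against DMSO baseline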
Outline: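 Overt cytotoxicity is assessed as total protein by sulforhodamine B staining in parallel human skin co-cultures at 24 h after dosing. DMSO serves as negative control and baseline.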

[8] = read-out: Interleukin-1 alpha (IL1a), IL1A (gene 3552); test: BSK_KF3CT_IL1a: BioMAP Diversity Plus: KF3CT Assay for Interleukin-1 alpha (IL1a) Biomarker Activity (AID 2283070); conditions: primary human keratinocytes with fibroblasts; actives raise or lower the signal
Outline: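 Readout is IL-1a level by ELISA, compared bidirectionally with DMSO as baseline. Cells: human keratinocytes co-cultured with foreskin fibroblasts, harvested 24 h post-dose.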

[9] = read-out: TIMP metallopeptidase inhibitor 2 (TIMP2), TIMP2 (gene 7077); test: BSK_KF3CT_TIMP2: BioMAP Diversity Plus: KF3CT Assay for TIMP metallopeptidase inhibitor 2 (TIMP2) Biomarker Activity (AID 2283071); conditions: primary human keratinocytes with fibroblasts; actives raise or lower the signal
Outline: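 Chemicals were dosed onto human skin primary co-cultures of keratinocytes and foreskin fibroblasts, and TIMP-2 was measured by ELISA after 24 hours. Activity in either direction was fitted relative to DMSO.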

[10] = read-out: Transforming growth factor beta 1 (TGFb1), TGFB1 (gene 7040); test: BSK_KF3CT_TGFb1: BioMAP Diversity Plus: KF3CT Assay for Transforming growth factor beta 1 (TGFb1) Biomarker Activity (AID 2283072); conditions: primary human keratinocytes with fibroblasts; actives raise or lower the signal
Outline: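 KF3CT co-culture (keratinocytes + fibroblasts), 24 h exposure → TGF-b1 ELISA → bidirectional fit, DMSO = baseline. Parallel SRB total-protein staining (0.1% SRB, 10% TCA fixation, 560 nm) for cytotoxicity.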

[11] = read-out: C-C motif chemokine 2 (Homo sapiens) (UniProt P13500); test: BSK_KF3CT_MCP1: BioMAP Diversity Plus: KF3CT Assay for Monocyte Chemoattractant Protein 1 (MCP1/CCL2) Biomarker Activity (AID 2283073); conditions: primary human keratinocytes with fibroblasts; actives raise or lower the signal
Outline: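 ELISA readout of MCP-1 after 24 h chemical dosing of a human skin primary co-culture of keratinocytes and foreskin fibroblasts. Activity was fitted in both directions against DMSO.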

[12] = read-out: Matrix Metallopeptidase 9 (MMP9), MMP9 (gene 4318); test: BSK_KF3CT_MMP9: BioMAP Diversity Plus: KF3CT Assay for Matrix Metallopeptidase 9 (MMP9) Biomarker Activity (AID 2283074); conditions: primary human keratinocytes with fibroblasts; actives raise or lower the signal;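 for AC50: MMP9 protein level quantified by ELISA in the co-culture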
Outline: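 Values come from bidirectional fitting relative to DMSO of MMP-9 levels, which were measured by ELISA. Measurements were taken 24 h after chemical dosing of a keratinocyte and foreskin fibroblast co-culture.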

[13] = read-out: urokinase plasminogen activator (uPA), PLAU (gene 5328); test: BSK_KF3CT_uPA: BioMAP Diversity Plus: KF3CT Assay for urokinase plasminogen activator (uPA) Biomarker Activity (AID 2283075); conditions: primary human keratinocytes with fibroblasts; actives raise or lower the signal
Outline: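 Values derive from bidirectional fitting against DMSO controls. Keratinocyte/foreskin fibroblast co-cultures received chemical; 24 h later uPA was detected by ELISA, with SRB total-protein staining in parallel wells for overt cytotoxicity.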

CD40, CD40 (gene 958) = test: BSK_LPS_CD40: BioMAP Diversity Plus: LPS Assay for CD40 Biomarker Activity (AID 2283076); conditions: primary human HUVEC with PBMC; actives raise or lower the signal
Outline: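 Cells were dosed, incubated 24 h, then assayed for CD40 by ELISA. Gain or loss of signal was analysed relative to DMSO controls. The culture paired human umbilical vein endothelium with peripheral blood mononuclear cells.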

[14] = read-out: E-selectin (Homo sapiens) (UniProt P16581); test: BSK_LPS_Eselectin: BioMAP Diversity Plus: LPS Assay for Eselectin Biomarker Activity (AID 2283077); conditions: primary human HUVEC with PBMC; actives raise or lower the signal
Outline: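 Primary human vascular co-culture (endothelium plus PBMC) was dosed with chemical, then E-selectin quantified by ELISA at 24 h. Endpoint values derive from bidirectional curve fitting relative to DMSO.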

[15] = BSK_LPS_SRB: Viability Assessment in the BioMAP Diversity Plus: LPS Assay (AID 2283079); conditions: primary human HUVEC with PBMC;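 note: total protein by sulforhodamine B absorbance as a cytotoxicity measure; measured one day after compound addition; fitted in both directions against DMSO so loss or gain of signal counts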
Outline: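 Readout is SRB absorbance at 560 nm (0.1% stain, TCA-fixed parallel cultures) as a total-protein cytotoxicity measure. Cells: primary human umbilical vein endothelium plus peripheral blood mononuclear cells, 24 h after chemical exposure; DMSO served as baseline.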

[16] = read-out: Interleukin-1 alpha (IL1a), IL1A (gene 3552); test: BSK_LPS_IL1a: BioMAP Diversity Plus: LPS Assay for Interleukin-1 alpha (IL1a) Biomarker Activity (AID 2283080); conditions: primary human HUVEC with PBMC; actives raise or lower the signal
Outline: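 ELISA read-out of IL-1 alpha from a human primary vascular co-culture (endothelium plus PBMC) under LPS, sampled 24 hours post-dosing. Activity was fitted in both directions relative to DMSO controls.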

[17] = read-out: Monocyte Chemoattractant Protein-1 (MCP1), CCL2 (gene 6347); test: BSK_LPS_MCP1: BioMAP Diversity Plus: LPS Assay for Monocyte Chemoattractant Protein-1 (MCP1) Biomarker Activity (AID 2283081); conditions: primary human HUVEC with PBMC; actives raise or lower the signal;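 for AC50: secreted MCP-1 protein quantified by ELISA in culture supernatant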
Outline: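 Human endothelial–PBMC co-cultures were dosed with chemical, then LPS-driven MCP-1 levels were quantified by ELISA at 24 h. Activity in either direction was fitted versus DMSO negative control.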

[18] = read-out: Interleukin-8 (IL8), CXCL8 (gene 3576); test: BSK_LPS_IL8: BioMAP Diversity Plus: LPS Assay for Interleukin-8 (IL8) Biomarker Activity (AID 2283078); conditions: primary human HUVEC with PBMC; actives raise or lower the signal
Outline: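 Readout is IL-8 by ELISA, taken 24 h after compounds were added to LPS-stimulated endothelial/PBMC co-cultures. Both increases and decreases relative to DMSO control were scored through bidirectional fitting.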

Measured: AC50

Chain of E-selectin (Homo sapiens) (P16581 whole entry, looked up): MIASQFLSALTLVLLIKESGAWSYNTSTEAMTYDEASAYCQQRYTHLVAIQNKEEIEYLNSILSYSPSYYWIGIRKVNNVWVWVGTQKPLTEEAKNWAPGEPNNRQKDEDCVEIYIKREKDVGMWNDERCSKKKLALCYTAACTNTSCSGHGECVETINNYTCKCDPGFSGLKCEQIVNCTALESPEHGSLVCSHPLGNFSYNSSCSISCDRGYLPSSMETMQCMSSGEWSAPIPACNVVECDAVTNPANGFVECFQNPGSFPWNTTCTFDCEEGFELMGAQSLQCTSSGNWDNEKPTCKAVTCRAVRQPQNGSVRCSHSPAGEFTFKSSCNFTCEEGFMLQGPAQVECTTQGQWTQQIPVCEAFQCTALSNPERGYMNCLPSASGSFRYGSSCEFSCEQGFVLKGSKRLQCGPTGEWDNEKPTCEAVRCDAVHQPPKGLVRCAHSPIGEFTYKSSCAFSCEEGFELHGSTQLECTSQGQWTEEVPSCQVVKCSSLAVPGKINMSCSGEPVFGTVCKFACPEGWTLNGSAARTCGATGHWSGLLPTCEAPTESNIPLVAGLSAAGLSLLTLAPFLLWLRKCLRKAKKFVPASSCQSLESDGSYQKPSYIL

c1ccc2sc(SN(C3CCCCC3)C3CCCCC3)nc2c1
active: [4] 2.8 µM | [12] 0.888 µM
not listed: [18]
inactive: all other assays above

O=[N+]([O-])c1cc(C(F)(F)F)ccc1Cl
not listed: [18]
inactive: all other assays above

O=C1OC2(c3cc(Br)c(O)c(Br)c3Oc3c2cc(Br)c(O)c3Br)c2c(Cl)c(Cl)c(Cl)c(Cl)c21
active: [1] 11.5 µM | [2] 11.6 µM | [3] 3.42 µM | [4] 2.43 µM | [5] 8.86 µM | [6] 7.41 µM | [7] 4.07 µM | [8] 3.69 µM | [9] 1.6 µM | [10] 0.979 µM | [12] 3.53 µM | [13] 3.89 µM | CD40, CD40 (gene 958) 4.27 µM | [14] 5.71 µM | [18] 13.2 µM | [15] 3.6 µM | [16] 3.73 µM | [17] 4.59 µM

CCCCCCCCCC=O
active: [6] 11.9 µM
not listed: [18]
inactive: all other assays above

NCCNCCN
not listed: [10] | [18]
inactive: all other assays above

CC(=O)OCCC(C)CC(C)(C)C (centres undefined)
not listed: [10] | [18]
inactive: all other assays above

CC1CCC(C(C)CS)CC1S (centres undefined)
inactive: [4]
active: [1] 6.08 µM | [2] 7.33 µM | [3] 9.03 µM | [5] 35.5 µM | [6] 20 µM | [7] 13.8 µM | [8] 30.2 µM | [9] 5.83 µM | [10] 7.37 µM | [11] 20 µM | [12] 24 µM | [13] 33.7 µM | CD40, CD40 (gene 958) 20 µM | [14] 34.6 µM | [15] 29.4 µM | [16] 36.3 µM | [17] 33.5 µM

O=C(O)c1cn(-c2ccc(F)cc2)c2cc(N3CCNCC3)c(F)cc2c1=O
not listed: [18]
inactive: all other assays above

CC(=O)O[C@]1(C(C)=O)CC[C@H]2[C@@H]3C[C@H](C)C4=CC(=O)CC[C@]4(C)[C@H]3CC[C@@]21C
active: [6] 2.55 µM
not listed: [18]
inactive: all other assays above

O=C1CCCCCCCCCCCCCCO1
active: [4] 20 µM | [5] 17.9 µM | [9] 20 µM | [10] 20 µM | [11] 12.5 µM
not listed: [18]
inactive: all other assays above

O=C(O)C[C@H](O)C[C@H](O)/C=C/c1c(C2CC2)nc2ccccc2c1-c1ccc(F)cc1
active: [4] 2.96 µM | [14] 0.0822 µM | [15] 0.256 µM
not listed: [16] | [18]
inactive: all other assays above

CCC(=O)OCc1ccccc1
not listed: [10] | [18]
inactive: all other assays above

Cc1cc(C2(c3cc(C)c(O)cc3C)OS(=O)(=O)c3ccccc32)c(C)cc1O
active: [4] 20 µM and 4.95 µM
not listed: [10] | [18]
inactive: all other assays above

— PubChem BioAssay (EPA / NIEHS)
